According to PubChem BioAssay AID1159580 (chemical genetic matrix, 2015):
Screen size: about 5,500 compounds; about 2,000 (36%) were called active. About 18% were inconclusive and are not listed. Cut-off read from the data, not from the text of the source: active = normalized growth mostly below about 0.91 (no sharp cut-off); inconclusive = no clear call, values can overlap the other calls; inactive = mostly above about 0.92. This is one part of the list.

Assay: chemical genetic growth profiling, strain panel (AID 1159580);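 note: tested at 20 µM; growth read once vehicle control cultures reached saturation at 30 °C; 1 = growth at the plate median or of vehicle wells; lower values mean less growth of the strain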
Settings: S. cerevisiae deletion strains, growth OD

Measured: normalized growth

C=CCN1CCC23c4c5ccc(O)c4O[C@H]2C(=O)CC[C@@]3(O)C1C5 (some centres undefined)
inactive: locus YAL013W, strain DEP1, stronger effect = lower value 1.01 | locus YAL040C, strain CLN3, stronger effect = lower value 1 | locus YCL061C, strain MRC1 (second series), stronger effect = lower value 1 | locus YDR363W, strain ESC2, stronger effect = lower value 1.01 | locus YER002W, strain NOP16, stronger effect = lower value 0.994 | locus YMR263W, strain SAP30, stronger effect = lower value 0.998 | locus YMR307W, strain GAS1, stronger effect = lower value 0.998 | locus YNL175C, strain NOP13, stronger effect = lower value 0.997 | locus YNL197C, strain WHI3, stronger effect = lower value 1.01 | locus YNL224C, strain SQS1, stronger effect = lower value 1.01 | locus YNL322C, strain KRE1, stronger effect = lower value 1.01 | locus YOR083W, strain WHI5 (second series), stronger effect = lower value 1 | locus YPL055C, strain LGE1, stronger effect = lower value 1.02 | locus YPL241C, strain CIN2, stronger effect = lower value 1
